Test results from PubChem BioAssay (NCATS).
Results filed as inconclusive are left out. Entries that show only a call come without a potency. The source holds several records for some structures; these can differ, active in one and inactive in another. Activity calls are given as the source filed them. Unless noted, calls follow the shape of the dose curve; as a rule, active = well fitted curve in the direction sought with a large enough effect; inconclusive = small, poorly fitted or top-dose-only effect, or another doubt; inactive = no such curve, though single readings can be large; an effect the other way counts as inactive or inconclusive.

Tests used:
C33A = assay: Primary qHTS to identify gynecologic anti-cancer compounds using libraries of approved drugs and bioactive compounds (AID 1345084); settings: Gynecologic cancer cell panel viability, ATPlite luminescence, 48 h; series mostly up to 57.5 µM; also: nearly all actives have a fitted effect of over 55% in size; also: potency is read from the fitted curve at half-maximal effect
How it was run: (§1)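 Five-point cytotoxicity, 48 h drug exposure at 37 C, 5% CO2, on cells seeded 16 h beforehand. ATP content read by ATPlite luminescence.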

CASKI = assay: as above; settings: Gynecologic cancer cell panel viability, ATPlite luminescence, 48 h; series mostly up to 57.5 µM
How it was run: as §1

Es-2 = assay: as above; settings: Gynecologic cancer cell panel viability, ATPlite luminescence, 48 h; series mostly up to 57.5 µM
How it was run: as §1

HeLa = assay: as above; settings: Gynecologic cancer cell panel viability, ATPlite luminescence, 48 h; series mostly up to 57.5 µM
How it was run: as §1

Hek293T = assay: as above; settings: Gynecologic cancer cell panel viability, ATPlite luminescence, 48 h, control line for the selectivity index; series mostly up to 57.5 µM
How it was run: as §1

JEG-3 = assay: as above; settings: Gynecologic cancer cell panel viability, ATPlite luminescence, 48 h; series mostly up to 57.5 µM
How it was run: as §1

OV90 = assay: as above; settings: Gynecologic cancer cell panel viability, ATPlite luminescence, 48 h; series mostly up to 57.5 µM
How it was run: as §1

PA-1 = assay: as above; settings: Gynecologic cancer cell panel viability, ATPlite luminescence, 48 h; series mostly up to 57.5 µM
How it was run: as §1

SKOV3 = assay: as above; settings: Gynecologic cancer cell panel viability, ATPlite luminescence, 48 h; series mostly up to 57.5 µM
How it was run: as §1

Tov-21-G = assay: as above; settings: Gynecologic cancer cell panel viability, ATPlite luminescence, 48 h; series mostly up to 57.5 µM
How it was run: as §1

Tov112D = assay: as above; settings: Gynecologic cancer cell panel viability, ATPlite luminescence, 48 h; series mostly up to 57.5 µM
How it was run: as §1

[1] = Drug repurposing screens with cells derived from glioblastoma tumor samples (AID 1345199); settings: GBM patient neurospheres viability, ATP luminescence, 48 h; also: nearly all actives have a fitted effect of over 40% in size
How it was run: (§2)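 Four patient lines of CD133+ GBM neurospheres were screened at several concentrations; hits were retested in those lines plus three slower-growing GBM lines, using 48-hour treatment and ATP-based viability.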

astro = assay: as above; settings: viability, ATP luminescence, 48 h; series mostly up to 45.9 µM
How it was run: as §2

[2] = qHTS assay for small molecule activators of the human pregnane X receptor (PXR) signaling pathway (AID 720659; call rule not given here)
[3] = molecular target: Nuclear receptor subfamily 1 group I member 2 (Rattus norvegicus) (UniProt Q9R1A7); assay: qHTS assay for small molecule activators of the rat pregnane X receptor (rPXR) signaling pathway (AID 651751; call rule not given here); settings: rPXR reporter cells, luciferase (One-Glo), 24 h
Chain of Nuclear receptor subfamily 1 group I member 2 (Rattus norvegicus) (Q9R1A7 whole entry, looked up): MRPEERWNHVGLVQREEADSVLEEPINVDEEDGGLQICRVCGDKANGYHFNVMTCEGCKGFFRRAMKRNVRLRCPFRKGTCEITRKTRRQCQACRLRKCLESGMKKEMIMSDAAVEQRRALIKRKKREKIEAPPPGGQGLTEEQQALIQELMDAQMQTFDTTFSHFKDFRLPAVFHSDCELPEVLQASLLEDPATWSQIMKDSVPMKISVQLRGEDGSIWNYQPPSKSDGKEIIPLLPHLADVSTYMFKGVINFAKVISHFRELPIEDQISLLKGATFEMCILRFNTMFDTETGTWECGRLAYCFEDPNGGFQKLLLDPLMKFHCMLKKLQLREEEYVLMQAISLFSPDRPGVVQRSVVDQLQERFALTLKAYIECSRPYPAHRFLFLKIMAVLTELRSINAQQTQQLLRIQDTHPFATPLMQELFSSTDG

[4] = at 45.9 µM (top of the series), tumour line B
[5] = at 45.9 µM (top of the series), tumour line D
[6] = at 46.1 µM (top of the series), tumour line C

For CC(=O)N[C@@H](CS)C(=O)O, the Potency (C33A) was “inactive”, the Potency (CASKI) was “inactive” and the Potency (Es-2) was “inactive”. For the same molecule, the Potency (HeLa) was “inactive”, the Potency (Hek293T) was “inactive” and the Potency (JEG-3) was “inactive”. For the same molecule, the Potency (OV90) was “inactive”, the Potency (PA-1) was “inactive” and the Potency (SKOV3) was “inactive”. For the same molecule, the Potency (Tov-21-G) was “inactive”, the Potency (Tov112D) was “inactive” and the activity, negative = cell killing [1, 4] was -7.88% (inactive). For the same molecule, the activity, negative = cell killing [1, 5] was -1.21% (inactive), the activity, negative = cell killing ([1]; at 46 µM (top of the series), tumour line A) was -28.2% (inactive) and the activity, negative = cell killing [1, 6] was -14.2% (inactive). For the same molecule, the Potency (astro) was “inactive” and the outcome [2] was “inactive”.

For O=C(O)c1cc(-c2ccccc2)nc2ccccc12, the Potency (C33A) was “inactive”, the Potency (CASKI) was “inactive” and the Potency (Es-2) was “inactive”. The Potency (HeLa) was 50.1 µM (active) and inactive, the Potency (Hek293T) was “inactive” and the Potency (JEG-3) was “inactive”. For the same molecule, the Potency (OV90) was “inactive”, the Potency (PA-1) was “inactive” and the Potency (SKOV3) was 28.2 µM (active) and inactive. For the same molecule, the Potency (Tov-21-G) was “inactive”, the Potency (Tov112D) was “inactive” and the activity, negative = cell killing [1, 4] was -26% (inactive). The activity, negative = cell killing [1, 5] was -24.8% (inactive), the activity, negative = cell killing [1, 6] was -23% (inactive) and the max response [3] was -0.78% (inactive). The outcome [2] was “inactive”.

For COc1ccc(Cc2ccc(NC(N)=O)cc2)cc1-c1cccc(Cl)c1, the Potency (C33A) was “inactive”, the Potency (CASKI) was “inactive” and the Potency (Es-2) was “inactive”. For the same molecule, the Potency (HeLa) was “inactive”, the Potency (Hek293T) was “inactive” and the Potency (JEG-3) was “inactive”. For the same molecule, the Potency (OV90) was “inactive”, the Potency (PA-1) was “inactive” and the Potency (SKOV3) was “inactive”. The Potency (Tov-21-G) was “inactive” and the Potency (Tov112D) was “inactive”.

For CCN(CC)CCOC(=O)c1ccc(N)cc1, the Potency (C33A) was “inactive”, the Potency (CASKI) was “inactive” and the Potency (Es-2) was “inactive”. For the same molecule, the Potency (HeLa) was “inactive”, the Potency (Hek293T) was “inactive” and the Potency (JEG-3) was “inactive”. For the same molecule, the Potency (OV90) was “inactive”, the Potency (PA-1) was “inactive” and the Potency (SKOV3) was “inactive”. The Potency (Tov-21-G) was “inactive”, the Potency (Tov112D) was “inactive” and the activity, negative = cell killing ([1]; at 20 µM (top of the series), tumour line C) was 5.7% (inactive). The activity, negative = cell killing ([1]; at 21.2 µM (top of the series), tumour line B) was -3.94% (inactive), the activity, negative = cell killing ([1]; at 21.2 µM (top of the series), tumour line D) was 2% (inactive) and the activity, negative = cell killing ([1]; at 21.3 µM (top of the series), tumour line A) was -17.4% (inactive). For the same molecule, the Potency (astro) was “inactive”.

For CC(C)(C)OC(=O)N[C@H]1CCCCCC=C[C@@H]2C[C@@]2(C(=O)NS(=O)(=O)C2CC2)NC(=O)[C@@H]2C[C@@H](OC(=O)N3Cc4cccc(F)c4C3)CN2C1=O, the Potency (C33A) was “inactive”, the Potency (CASKI) was “inactive” and the Potency (Es-2) was “inactive”. The Potency (HeLa) was “inactive”, the Potency (Hek293T) was “inactive” and the Potency (JEG-3) was “inactive”. The Potency (OV90) was “inactive”, the Potency (PA-1) was “inactive” and the Potency (SKOV3) was “inactive”. For the same molecule, the Potency (Tov-21-G) was “inactive” and the Potency (Tov112D) was “inactive”.

For COc1ccc2cccc(CCNC(C)=O)c2c1, the Potency (C33A) was “inactive”, the Potency (CASKI) was “inactive” and the Potency (Es-2) was “inactive”. For the same molecule, the Potency (HeLa) was “inactive”, the Potency (Hek293T) was “inactive” and the Potency (JEG-3) was “inactive”. For the same molecule, the Potency (OV90) was “inactive”, the Potency (PA-1) was “inactive” and the Potency (SKOV3) was “inactive”. The Potency (Tov-21-G) was “inactive” and the Potency (Tov112D) was “inactive”.

In the case of NC(=O)c1cccc(-c2cc(Nc3ccc(OC(F)(F)F)cc3)ncn2)c1, the Potency (C33A) is reported as “inactive”, the Potency (CASKI) is reported as “inactive” and the Potency (Es-2) is reported as “inactive”. The Potency (HeLa) was “inactive”, the Potency (Hek293T) was “inactive” and the Potency (JEG-3) was “inactive”. The Potency (OV90) was “inactive”, the Potency (PA-1) was “inactive” and the Potency (SKOV3) was “inactive”. For the same molecule, the Potency (Tov-21-G) was “inactive” and the Potency (Tov112D) was “inactive”.

In the case of O=C(CCN1CCN(C(=O)OCc2cc(Cl)cc(Cl)c2)CC1)c1ccc2[nH]c(=O)oc2c1, the Potency (C33A) is reported as “inactive”, the Potency (CASKI) is reported as “inactive” and the Potency (Es-2) is reported as “inactive”. The Potency (HeLa) was “inactive”, the Potency (Hek293T) was “inactive” and the Potency (JEG-3) was “inactive”. For the same molecule, the Potency (OV90) was “inactive”, the Potency (PA-1) was “inactive” and the Potency (SKOV3) was “inactive”. The Potency (Tov-21-G) was “inactive” and the Potency (Tov112D) was “inactive”.
